This passage reports growth inhibition results from PubChem BioAssay (NCI).

About 79,000 compounds went through this panel and 15% of them were active in at least one assay; those are over-represented in the sample as a whole. Unmarked numbers belong to inactive results. Calls of active or inactive are those of the source. No stated cut-off is given here; in the data, active means growth inhibition above about 70%; inactive means the rest.

Assay [1] is described as follows: NCI Yeast Anticancer Drug Screen. Data for the rad50 strain (AID 155).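 Further: 0% = growth of vehicle-only cultures of the same strain.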 The settings on record: S. cerevisiae rad50 strain growth inhibition; at 50.0 µM; hits give high values. The method, boiled down:
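Cells are treated with compound, grown, and their growth is then scored against vehicle-only cultures of the same repair-deficient yeast strain.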

Assay [2] is described as follows: NCI Yeast Anticancer Drug Screen. Data for the mec2-1 strain (AID 157). The settings on record: S. cerevisiae mec2-1 strain, at 50.0 µM, hits give high values. In short, it runs like this:
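mec2-1 yeast strain, carrying an alteration in DNA damage repair or cell cycle control, was exposed to compounds; growth inhibition was measured relative to vehicle-treated controls.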

A short description of assay [3]: NCI Yeast Anticancer Drug Screen. Data for the sgs1 mgt1 strain (AID 161).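 Further: 0% = growth of cultures given vehicle only.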 The settings on record: S. cerevisiae sgs1 mgt1 strain, at 50.0 µM, hits give high values. In short, it runs like this:
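This yeast growth screen uses a strain with defined DNA-repair lesions; compound-treated growth is compared with vehicle-treated growth.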

Assay [4] is described as follows: NCI Yeast Anticancer Drug Screen. Data for the bub3 strain (AID 167). To be noted: S. cerevisiae bub3 mutant strain, at 50.0 µM, hits give high values. The method, boiled down:
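Part of a panel of yeast mutants defective in DNA damage repair or cell cycle regulation. Each strain is grown with compound, and inhibition is calculated relative to solvent-treated cultures.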

Assay [5] in a line: NCI Yeast Anticancer Drug Screen. Data for the mlh1 rad18 strain (AID 175). To be noted: S. cerevisiae mlh1 rad18 strain growth inhibition; at 50.0 µM; hits give high values. The method, boiled down: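 Growth inhibition of the yeast strain was measured after compound exposure and expressed relative to vehicle-treated controls. The strain carries defined defects in DNA damage repair.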

The nature of assay [6]: NCI Yeast Anticancer Drug Screen. Data for the cln2 rad14 strain (AID 165).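 Further: 0% = growth equal to vehicle treated cultures.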 To be noted: S. cerevisiae cln2 rad14 strain, at 50.0 µM, hits give high values. The method, boiled down: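 Yeast carrying cln2 and rad14 alterations (cell cycle control and DNA damage repair) were exposed to compounds. Growth inhibition was measured against vehicle-treated controls.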

Take `O=C(O)CCNC(=O)c1ccccc1`: the growth inhibition was -6.2% in assay [1]; -7.4% in assay [2]; -20% in assay [3]; 7.95% in assay [4]; -12.8% in assay [5].

As to `O=C(/C=C(\[O-])c1ccccc1)CCCCCCC(=O)/C=C(\[O-])c1ccccc1.O=C(/C=C(\[O-])c1ccccc1)CCCCCCC(=O)/C=C(\[O-])c1ccccc1.O=C(/C=C(\[O-])c1ccccc1)CCCCCCC(=O)/C=C(\[O-])c1ccccc1.[Nd+3].[Nd+3]`, the growth inhibition was 26.4% in assay [1], 22.5% in assay [2], 30.1% in assay [3] and 22.1% in assay [5].

With `CCOC(=O)COc1cc(-c2ccccc2)nc2cc(F)ccc12`, the growth inhibition in assay [1] was 10.5%; in assay [2], 7.95%; in assay [3], 0.25%; in assay [6] it was -18.4%; in assay [4], -4.1%; in assay [5] it was -25.9%.

For `COC(=O)C1CCC(=O)N1CN(C(C)=O)c1cccc(O)c1` (stereo unspecified), the growth inhibition is 5.8% in assay [1]; 3.3% in assay [2]; 0.2% in assay [3]; 9.75% in assay [6]; -52.3% in assay [5].

On to `Cc1nc(-[n+]2nc(-c3ccccc3)nn2-c2ccccc2)sc1C`, for which the growth inhibition is 3.3% in assay [1]; -15.2% in assay [2]; -18.9% in assay [3]; -26.8% in assay [4]; 7.4% in assay [5].

Take `COC(=O)c1ccc(NC(=O)O/N=C(\Cl)C(C)C)cc1`: the growth inhibition is -21.6% in assay [1]; -20.7% in assay [2]; 59.7% in assay [3]; 8.85% in assay [6]; 0.75% in assay [5].

Take `CC(C)Cc1ccc(C(C)C(=O)O)cc1` (stereo unspecified): the growth inhibition in assay [1] was 0.5%; in assay [2] it was 9.7%; in assay [3], -4.5%; in assay [4], -26.1%; in assay [5], 3.25%.

Regarding `O=C(/C=C(\[O-])c1ccccc1)CCCCCCC(=O)/C=C(\[O-])c1ccccc1.O=C(/C=C(\[O-])c1ccccc1)CCCCCCC(=O)/C=C(\[O-])c1ccccc1.O=C(/C=C(\[O-])c1ccccc1)CCCCCCC(=O)/C=C(\[O-])c1ccccc1.[Y+3].[Y+3]`, the growth inhibition in assay [1] was 7.3%; in assay [2], -3.7%; in assay [3], 8.75%; in assay [4] it was 15.4%; in assay [5] it was -1.85%.

With `CC1CC(=O)N(N(C)C)C2(C#N)C(=O)N=C(N)C12C#N` (stereo unspecified), the growth inhibition in assay [1] was 15.4%; in assay [2], 22.6%; in assay [3] it was -16.1%; in assay [6] it was 2.75%; in assay [5], -4.75%.

For the compound `COc1cc(-c2nc(SC)nc3c2CCc2ccccc2-3)cc(OC)c1OC`, the growth inhibition in assay [1] was -6%; in assay [2], -5.85%; in assay [3] it was 2.95%; in assay [6] it was 10.9%; in assay [5] it was -20.2%.

As to `C=CC1=C(C)C2=NC1=CC1=NC(=C(CC)/C1=C\O)C=C1N=C3C(=C1C)C(=O)[C@H](C(=O)OC)C3=C1NC(=C2)[C@@H](C)[C@@H]1CCC(=O)O`, the growth inhibition in assay [1] is -19.7%; in assay [2] it was 0.7%; in assay [3], 4.1%; in assay [6], 9.15%; in assay [5], -15.9%.

Turning to `O=C1c2ccccc2-c2c1c1ccccc1c(=O)n2CCO`, the growth inhibition in assay [1] is 76.8% (active); in assay [2], 43.7%; in assay [3] it was 60.4%; in assay [6], 60.6%; in assay [5], 62.8%.

For the compound `c1ccc(-c2cccc3ccccc23)cc1`, the growth inhibition in assay [1] is 32.6%; in assay [2], 6.7%; in assay [3], 2.65%; in assay [4], -11.2%; in assay [5], 16.4%.

As for `COC(=O)/C(=N\NC(=S)NN)C(C(=O)OC)C(=O)C(=O)Nc1cccc(C(F)(F)F)c1` (stereo unspecified), the growth inhibition in assay [1] was 0.3%; in assay [2], 1.4%; in assay [3] it was 8.9%; in assay [6] it was 5.6%; in assay [5] it was 24.1%.

As for `O=C(/C=C/c1ccccc1)Nc1ccccc1`, the growth inhibition in assay [1] is 12.9%; in assay [2], -21%; in assay [3], 6.35%; in assay [4], 7.05%; in assay [5] it was 35.6%.

Turning to `N#CCCOc1ccccc1`, the growth inhibition in assay [1] is -1.3%; in assay [2], -26%; in assay [3] it was -9.9%; in assay [6], 15.9%; in assay [5], -8.5%.

With `NC(=S)Nc1[nH]c(=S)nc2c1SC1=N/C(=C\c3ccco3)C(=O)N12`, the growth inhibition in assay [1] is 7.45%; in assay [2] it was -13.6%; in assay [3], 25.5%; in assay [6], 18.1%; in assay [4] it was 33.9%; in assay [5], 28.2%.

As to `O=C1NC(N/N=C\c2ccccc2)=N/C1=C/c1ccccc1`, the growth inhibition in assay [1] is -2.9%; in assay [2] it was 5.2%; in assay [3] it was -0.1%; in assay [6] it was 2.25%; in assay [5] it was -26.5%.

As to `CCO/C=N\C1=C(C#N)SC2=N/C(=C\c3ccc(OC)cc3)C(=O)N21`, the growth inhibition in assay [1] is -7.4%; in assay [2], -25.1%; in assay [3], 7.35%; in assay [6], 6.45%; in assay [5], -57.8%.

As to `COc1ccc2nc(N/N=C/c3ccc(C)s3)cc(C)c2c1`, the growth inhibition was 22.3% in assay [1]; -1.75% in assay [2]; 15.6% in assay [3]; 24.4% in assay [6]; 24.6% in assay [5].

In the case of `Clc1ccc(C2C3COc4ccccc4C3=NN2c2ccccc2)cc1` (stereo unspecified), the growth inhibition in assay [1] is -26.1%; in assay [2], -29.9%; in assay [3], -14.8%; in assay [6] it was 0.5%; in assay [5], -13.3%.
